Laboratory results taken from PubChem BioAssay AID1159580 (chemical genetic matrix, 2015).
In all, about 5,500 compounds went through this assay and about 2,000 (36%) were called active. Inconclusive results (about 18%) are left out. Cut-off read from the data, not from the text of the source: active = normalized growth mostly below about 0.91 (no sharp cut-off); inconclusive = no clear call, values can overlap the other calls; inactive = mostly above about 0.92. This is one part of the list.

Assay: chemical genetic growth profiling, strain panel (AID 1159580);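 note: tested at 20 µM; growth read once vehicle control cultures reached saturation at 30 °C; 1 = growth at the plate median or of vehicle wells; lower values mean less growth of the strain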
Details: growth OD

Measured: normalized growth

CO[C@H]1C[C@H](O[C@H]2[C@H](C)[C@@H](OC3O[C@H](C)C[C@H](N(C)C)[C@H]3OC(C)=O)[C@@H](C)C[C@]3(CO3)C(=O)[C@H](C)[C@@H](OC(C)=O)[C@@H](C)[C@@H](C)OC(=O)[C@@H]2C)O[C@@H](C)[C@@H]1OC(C)=O (some centres undefined)
inactive: S. cerevisiae deletion strains, locus YKL009W, strain mrt4, stronger effect = lower value 0.977 | S. cerevisiae deletion strains, locus YKL068W, stronger effect = lower value 0.995 | S. cerevisiae deletion strains, locus YKL085W, strain MDH1 (second series), stronger effect = lower value 0.989 | S. cerevisiae deletion strains, locus YKL085W, strain MDH1, stronger effect = lower value 0.989 | S. cerevisiae deletion strains, locus YKL160W, strain elf1, stronger effect = lower value 0.984 | S. cerevisiae deletion strains, locus YKL190W, strain CNB1, stronger effect = lower value 1 | S. cerevisiae deletion strains, locus YKR001C, strain vps1, stronger effect = lower value 0.982 | S. cerevisiae deletion strains, locus YKR026C, strain gcn3, stronger effect = lower value 0.982 | S. cerevisiae deletion strains, locus YKR091W, strain srl3, stronger effect = lower value 0.997 | S. cerevisiae deletion strains, locus YLL001W, strain dnm1, stronger effect = lower value 1.01 | S. cerevisiae deletion strains, locus YLL026W, stronger effect = lower value 1 | S. cerevisiae deletion strains, locus YLL041C, strain sdh2, stronger effect = lower value 1 | S. cerevisiae deletion strains, locus YLR027C, strain aat2, stronger effect = lower value 0.984 | S. cerevisiae deletion strains, locus YLR039C, strain RIC1, stronger effect = lower value 1.02 | S. cerevisiae deletion strains, locus YLR058C, strain SHM2, stronger effect = lower value 1.01 | S. cerevisiae deletion strains, locus YLR102C, strain apc9, stronger effect = lower value 0.989 | S. cerevisiae deletion strains, locus YLR113W, strain HOG1, stronger effect = lower value 0.978 | S. cerevisiae deletion strains, locus YLR221C, strain rsa3, stronger effect = lower value 0.99 | S. cerevisiae deletion strains, locus YLR258W, strain gsy2, stronger effect = lower value 0.997 | S. cerevisiae deletion strains, locus YLR262C, strain YPT6 (second series), stronger effect = lower value 0.983 | S. cerevisiae deletion strains, locus YLR262C, strain YPT6, stronger effect = lower value 1.02 | S. cerevisiae deletion strains, locus YLR268W, strain sec22, stronger effect = lower value 0.987 | S. cerevisiae deletion strains, locus YLR320W, strain mms22, stronger effect = lower value 0.993 | S. cerevisiae deletion strains, locus YLR330W, strain CHS5, stronger effect = lower value 1 | S. cerevisiae deletion strains, locus YLR342W, strain FKS1 (second series), stronger effect = lower value 0.983 | S. cerevisiae deletion strains, locus YLR342W, strain FKS1, stronger effect = lower value 0.982 | S. cerevisiae deletion strains, locus YLR357W, strain rsc2, stronger effect = lower value 0.997 | S. cerevisiae deletion strains, locus YLR370C, strain arc18, stronger effect = lower value 0.993 | S. cerevisiae deletion strains, locus YLR371W, strain rom2, stronger effect = lower value 0.983 | S. cerevisiae deletion strains, locus YLR384C, strain iki3, stronger effect = lower value 0.995 | S. cerevisiae deletion strains, locus YLR418C, strain cdc73, stronger effect = lower value 0.961 | S. cerevisiae deletion strains, locus YML016C, strain PPZ1, stronger effect = lower value 1.01 | S. cerevisiae deletion strains, locus YML032C, strain rad52, stronger effect = lower value 0.991 | S. cerevisiae deletion strains, locus YML120C, strain ndi1, stronger effect = lower value 0.989 | S. cerevisiae deletion strains, locus YML124C, strain tub3, stronger effect = lower value 0.985 | S. cerevisiae deletion strains, locus YMR058W, strain fet3, stronger effect = lower value 1 | S. cerevisiae deletion strains, locus YMR078C, strain ctf18, stronger effect = lower value 1 | S. cerevisiae deletion strains, locus YMR125W, strain sto1, stronger effect = lower value 0.975 | S. cerevisiae deletion strains, locus YMR129W, stronger effect = lower value 0.998 | S. cerevisiae deletion strains, locus YMR205C, strain PFK2, stronger effect = lower value 1.01 | S. cerevisiae deletion strains, locus YMR223W, strain ubp8, stronger effect = lower value 0.992 | S. cerevisiae deletion strains, locus YMR231W, strain pep5, stronger effect = lower value 0.997 | S. cerevisiae deletion strains, locus YMR263W, strain SAP30, stronger effect = lower value 1 | S. cerevisiae deletion strains, locus YMR307W, strain GAS1, stronger effect = lower value 0.962 | S. cerevisiae deletion strains, locus YNL067W, strain RPL9B, stronger effect = lower value 1.01 | S. cerevisiae deletion strains, locus YNL071W, strain lat1, stronger effect = lower value 0.975 | S. cerevisiae deletion strains, locus YNL183C, strain NPR1, stronger effect = lower value 0.932 | S. cerevisiae deletion strains, locus YNL209W, strain ssb2, stronger effect = lower value 0.99 | S. cerevisiae deletion strains, locus YNL233W, strain BNI4, stronger effect = lower value 1.02 | S. cerevisiae deletion strains, locus YNL248C, strain rpa49, stronger effect = lower value 1.01 | S. cerevisiae deletion strains, locus YNL250W, strain rad50, stronger effect = lower value 1.01 | S. cerevisiae deletion strains, locus YNL271C, strain bni1, stronger effect = lower value 0.985 | S. cerevisiae deletion strains, locus YNL298W, strain CLA4, stronger effect = lower value 0.969 | S. cerevisiae deletion strains, locus YNL307C, strain MCK1, stronger effect = lower value 0.987 | S. cerevisiae deletion strains, locus YNL322C, strain KRE1 (second series), stronger effect = lower value 0.992 | S. cerevisiae deletion strains, locus YNL322C, strain KRE1, stronger effect = lower value 1 | S. cerevisiae deletion strains, locus YNR049C, strain mso1, stronger effect = lower value 1 | S. cerevisiae deletion strains, locus YNR052C, strain pop2, stronger effect = lower value 0.998 | S. cerevisiae deletion strains, locus YOL006C, strain TOP1, stronger effect = lower value 1 | S. cerevisiae deletion strains, locus YOL012C, strain htz1 0.913 | S. cerevisiae deletion strains, locus YOL147C, strain pex11, stronger effect = lower value 0.992 | S. cerevisiae deletion strains, locus YOR001W, strain rrp6, stronger effect = lower value 1 | S. cerevisiae deletion strains, locus YOR061W, strain CKA2, stronger effect = lower value 1.01 | S. cerevisiae deletion strains, locus YOR069W, strain VPS5, stronger effect = lower value 1.01 | S. cerevisiae deletion strains, locus YOR070C, strain gyp1, stronger effect = lower value 1.01 | S. cerevisiae deletion strains, locus YOR080W, strain dia2, stronger effect = lower value 1 | S. cerevisiae deletion strains, locus YOR083W, strain WHI5, stronger effect = lower value 0.988 | S. cerevisiae deletion strains, locus YOR106W, strain vam3, stronger effect = lower value 1 | S. cerevisiae deletion strains, locus YOR136W, strain idh2, stronger effect = lower value 0.988 | S. cerevisiae deletion strains, locus YOR144C, strain elg1, stronger effect = lower value 0.985 | S. cerevisiae deletion strains, locus YOR184W, strain ser1, stronger effect = lower value 0.982 | S. cerevisiae deletion strains, locus YOR231W, strain MKK1, stronger effect = lower value 0.955 | S. cerevisiae deletion strains, locus YOR265W, strain rbl2, stronger effect = lower value 0.997 | S. cerevisiae deletion strains, locus YOR270C, strain vph1, stronger effect = lower value 1.02 | S. cerevisiae deletion strains, locus YOR290C, strain snf2, stronger effect = lower value 0.996 | S. cerevisiae deletion strains, locus YOR316C, strain cot1, stronger effect = lower value 0.993 | S. cerevisiae deletion strains, locus YPL051W, strain arl3, stronger effect = lower value 0.992 | S. cerevisiae deletion strains, locus YPL055C, strain LGE1, stronger effect = lower value 1.02 | S. cerevisiae deletion strains, locus YPL078C, strain atp4, stronger effect = lower value 1.01 | S. cerevisiae deletion strains, locus YPL106C, strain sse1, stronger effect = lower value 0.996 | S. cerevisiae deletion strains, locus YPL240C, strain hsp82, stronger effect = lower value 1 | S. cerevisiae deletion strains, locus YPL241C, strain CIN2, stronger effect = lower value 1 | S. cerevisiae deletion strains, locus YPL256C, strain CLN2, stronger effect = lower value 0.959 | S. cerevisiae deletion strains, locus YPR119W, strain clb2, stronger effect = lower value 0.986 | S. cerevisiae deletion strains, locus YPR141C, strain kar3, stronger effect = lower value 0.984 | S. cerevisiae deletion strains, locus YPR163C, strain tif3, stronger effect = lower value 0.99 | S. cerevisiae deletion strains, locus YPR167C, strain met16, stronger effect = lower value 0.979 | S. cerevisiae deletion strains, strain wtn01, stronger effect = lower value 0.975 | S. cerevisiae strains, strain wild type, stronger effect = lower value 1
